# According to the supplement of paper PMC8728848:
# About 410 targets per protein were measured; listed, in parts, are those with the strongest signals and a random draw of the rest.
# B1: MUC1-SEA-mFcIgG2a (Homo sapiens), P15941 (SEA domain only) (protein)
# chain: DAAQPARRAVRSSSELTSEQKLISEEDLSRLVHNGTSARATTTPASKSTPFSIPSHHSDTPTTLASHSTKTDASSTHHSTVPPLTSSNHSTSPQLSTGVSFFFLSFHISNLQFNSSLEDPSTDYYQELQRDISEMFLQIYKQGGFLGLSNIKFRPGSVVVQLTLAFREGTINVHDVETQFNQYKTEAASRYNLTISDASVSDVPFPFSAQSGSDDDDKALEPRGPTIKPCPPCKCPAPNLLGGPSVFIFPPKIKDVLMISLSPIVTCVVVDVSEDDPDVQISWFVNNVEVHTAQTQTHREDYNSTLRVVSALPIQHQDWMSGKEFKCKVNNKDLPAPIERTISKPKGSVRAPQVYVLPPPEEEMTKKQVTLTCMVTDFMPEDIYVEWTNNGKTELNYKNTEPVLDSDGSYFMYSKLRVEKKNWVERNSYSCSVVHEGLHNHHTTKSFSRTPGKHHHHH
# B2: Protectin (Homo sapiens), P13987 (protein)
# chain: MGIQGGSVLFGLLLVLAVFCHSGHSLQCYNCPNPTADCKTAVNCSSDFDACLITKAGLQVYNKCWKFEHCNFNDVTTRLRENELTYYCCKKDLCNFNEQLENGGTSLSEKTVLLLVTPFLAAAWSLHP
# Columns and labels:
# Assay in all cases: glycan array binding signal (z-score within array); higher = stronger binding
# Conditions in all cases: glycan notation: IUPAC condensed, linker removed
# [1] = biological target: Fuc(a1-2)Gal
# Method in brief: (§1)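 Glycan array data came from 3228 arrays in the Consortium for Functional Glycomics database, and only arrays with an available protein sequence were kept. Glycan names were put into IUPAC-condensed notation, and columns mapping to the same glycan were averaged. The binding signal is a within-array Z-score, averaged across arrays of one protein sequence run at different concentrations or buffers and across linkers. A negative Z-score can be read as non-binding.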
# [2] = biological target: Fuc(a1-2)Gal(b1-3)GalNAc
# Method in brief: as §1
# [3] = biological target: Fuc(a1-2)Gal(b1-3)GalNAc(b1-3)Gal
# Method in brief: as §1
# [4] = biological target: Fuc(a1-2)Gal(b1-3)GlcNAc
# Method in brief: as §1
# [5] = biological target: Fuc(a1-2)Gal(b1-4)Glc
# Method in brief: as §1
# [6] = biological target: Fuc(a1-2)Gal6S(b1-4)Glc6S
# Method in brief: as §1
# [7] = biological target: Fuc(a1-2)[Gal(a1-3)]Gal
# Method in brief: as §1
# [8] = biological target: Fuc(a1-2)[GalNAc(b1-3)]Gal
# Method in brief: as §1
# [9] = biological target: Fuc(a1-3)[Gal(b1-4)]GlcNAc
# Method in brief: as §1
# [10] = biological target: Fuc(a1-3)[Gal(b1-4)]GlcNAc(b1-2)Man(a1-6)[Gal(b1-4)GlcNAc(b1-2)Man(a1-3)]Man(b1-4)GlcNAc(b1-4)GlcNAc
# Method in brief: as §1
# [11] = biological target: Fuc(a1-3)[Gal(b1-4)]GlcNAc(b1-4)Gal(b1-4)[Fuc(a1-3)]GlcNAc(b1-4)Gal(b1-4)[Fuc(a1-3)]GlcNAc
# Method in brief: as §1
# [12] = biological target: Fuc(a1-3)[Gal3S(b1-4)]GlcNAc6S
# Method in brief: as §1
# [13] = biological target: Gal(b1-4)GlcNAc(b1-6)Gal(b1-4)GlcNAc(b1-6)GalNAc
# Method in brief: as §1
# [14] = biological target: Gal3S(b1-3)[Fuc(a1-4)]GlcNAc
# Method in brief: as §1
# [15] = biological target: Gal3S(b1-4)Glc6S
# Method in brief: as §1
# [16] = biological target: Gal3S6S(b1-4)GlcNAc6S
# Method in brief: as §1
# [17] = biological target: Gal4S6S(b1-4)GlcNAc
# Method in brief: as §1
# [18] = biological target: Gal6S(b1-4)Glc6S
# Method in brief: as §1
# [19] = biological target: GlcNAc(a1-6)Gal(b1-4)GlcNAc
# Method in brief: as §1
# [20] = biological target: GlcNAc(b1-3)Gal
# Method in brief: as §1
# [21] = biological target: GlcNAc(b1-4)Gal(b1-4)GlcNAc
# Method in brief: as §1
# [22] = biological target: GlcNAc(b1-4)[GlcNAc(b1-6)]GalNAc
# Method in brief: as §1
# [23] = biological target: Man(a1-2)Man(a1-3)[Man(a1-6)]Man(a1-6)[Man(a1-2)Man(a1-3)]Man(b1-4)GlcNAc(b1-4)GlcNAc
# Method in brief: as §1
# [24] = biological target: Man(a1-3)[Man(a1-6)]Man(b1-4)GlcNAc(b1-4)GlcNAc
# Method in brief: as §1
# [25] = biological target: Man(a1-6)Man
# Method in brief: as §1
# [26] = biological target: Neu5Ac(a2-6)Gal(b1-4)GlcNAc(b1-2)Man(a1-3)[Gal(b1-4)GlcNAc(b1-2)Man(a1-6)]Man(b1-4)GlcNAc(b1-4)GlcNAc
# Method in brief: as §1
# [27] = biological target: Neu5Ac(a2-6)Gal(b1-4)GlcNAc(b1-3)Gal(b1-4)GlcNAc
# Method in brief: as §1
# [28] = biological target: Neu5Ac(a2-8)Neu5Ac(a2-3)[GalNAc(b1-4)]Gal(b1-4)Glc
# Method in brief: as §1
# [29] = biological target: Fuc(a1-2)Gal(b1-3)[Fuc(a1-4)]GlcNAc(b1-2)Man(a1-3)[Fuc(a1-2)Gal(b1-3)[Fuc(a1-4)]GlcNAc(b1-2)Man(a1-6)]Man(b1-4)GlcNAc(b1-4)GlcNAc
# Method in brief: as §1
# [30] = biological target: Fuc(a1-2)Gal(b1-3)[Fuc(a1-4)]GlcNAc(b1-3)[Gal(b1-4)GlcNAc(b1-6)]Gal(b1-4)Glc
# Method in brief: as §1
# [31] = biological target: Fuc(a1-2)Gal(b1-4)[Fuc(a1-3)]GlcNAc(b1-2)[Fuc(a1-2)Gal(b1-4)[Fuc(a1-3)]GlcNAc(b1-4)]Man(a1-3)[Fuc(a1-2)Gal(b1-4)[Fuc(a1-3)]GlcNAc(b1-2)Man(a1-6)]Man(b1-4)GlcNAc(b1-4)GlcNAc
# Method in brief: as §1
# [32] = biological target: Fuc(a1-2)Gal(b1-4)[Fuc(a1-3)]GlcNAc(b1-3)GalNAc
# Method in brief: as §1
# [33] = biological target: Fuc(a1-3)GlcNAc
# Method in brief: as §1
# [34] = biological target: Fuc(a1-3)[Gal(b1-4)]GlcNAc(b1-6)GalNAc
# Method in brief: as §1
# [35] = biological target: Fuc(a1-3)[Gal(b1-4)]GlcNAc(b1-6)[Gal(b1-3)GlcNAc(b1-3)]Gal(b1-4)Glc
# Method in brief: as §1
# [36] = biological target: Gal(a1-3)Gal(b1-4)GlcNAc
# Method in brief: as §1
# [37] = biological target: Gal(b1-3)GalNAc(a1-3)[Fuc(a1-2)]Gal(b1-4)GlcNAc
# Method in brief: as §1
# [38] = biological target: Gal(b1-3)GlcNAc(b1-3)Gal(b1-4)Glc
# Method in brief: as §1
# [39] = biological target: Gal(b1-3)[Neu5Ac(a2-6)]GalNAc
# Method in brief: as §1
# [40] = biological target: Gal(b1-4)Glc6S
# Method in brief: as §1
# [41] = biological target: Gal(b1-4)GlcNAc
# Method in brief: as §1
# [42] = biological target: Gal(b1-4)GlcNAc(b1-2)Man
# Method in brief: as §1
# [43] = biological target: Gal(b1-4)GlcNAc(b1-3)Gal(b1-4)[Fuc(a1-3)GlcNAc(b1-6)]Gal(b1-4)Glc
# Method in brief: as §1
# [44] = biological target: Gal3S6S(b1-4)GlcNAc
# Method in brief: as §1
# [45] = biological target: GalNAc(b1-3)Gal
# Method in brief: as §1
# [46] = biological target: GalNAc(b1-4)GlcNAc(b1-2)Man(a1-3)[GalNAc(b1-4)GlcNAc(b1-2)Man(a1-6)]Man(b1-4)GlcNAc(b1-4)GlcNAc
# Method in brief: as §1
# [47] = biological target: GlcNAc(a1-4)Gal(b1-4)GlcNAc(b1-3)Gal(b1-4)[Fuc(a1-3)]GlcNAc(b1-3)Gal(b1-4)[Fuc(a1-3)]GlcNAc
# Method in brief: as §1
# [48] = biological target: GlcNAc(b1-2)[GlcNAc(b1-6)]Man(a1-6)[GlcNAc(b1-2)Man(a1-3)]Man(b1-4)GlcNAc(b1-4)GlcNAc
# Method in brief: as §1
# [49] = biological target: Man(b1-4)GlcNAc
# Method in brief: as §1
# [50] = biological target: Neu5Ac(a2-3)Gal(b1-3)[Fuc(a1-4)]GlcNAc(b1-3)Gal(b1-3)[Fuc(a1-4)]GlcNAc
# Method in brief: as §1
# [51] = biological target: Neu5Ac(a2-3)Gal(b1-4)GlcNAc(b1-3)Gal(b1-4)GlcNAc
# Method in brief: as §1
# [52] = biological target: Neu5Ac(a2-3)Gal(b1-4)GlcNAc(b1-3)Gal(b1-4)[Fuc(a1-3)]GlcNAc
# Method in brief: as §1
# [53] = biological target: Neu5Ac(a2-3)Gal(b1-4)[Fuc(a1-3)]GlcNAc(b1-6)[Gal(b1-3)]GalNAc
# Method in brief: as §1
# [54] = biological target: Neu5Ac(a2-6)GlcNAc(b1-4)GlcNAc
# Method in brief: as §1
# [55] = biological target: Neu5Gc(a2-3)Gal(b1-3)[Fuc(a1-4)]GlcNAc
# Method in brief: as §1
binder,measurement,setting,value
B1,glycan array binding signal (z-score),[1],-0.228
same,glycan array binding signal (z-score),[2],-0.514
same,glycan array binding signal (z-score),[3],7.39
same,glycan array binding signal (z-score),[4],0.04
same,glycan array binding signal (z-score),[5],0.163
same,glycan array binding signal (z-score),[6],1.99
same,glycan array binding signal (z-score),[7],0.424
same,glycan array binding signal (z-score),[8],-0.373
same,glycan array binding signal (z-score),[9],0.485
same,glycan array binding signal (z-score),[10],-0.32
same,glycan array binding signal (z-score),[11],-0.045
same,glycan array binding signal (z-score),[12],1.11
same,glycan array binding signal (z-score),[13],-0.381
same,glycan array binding signal (z-score),[14],-0.332
same,glycan array binding signal (z-score),[15],2.09
same,glycan array binding signal (z-score),[16],3.49
same,glycan array binding signal (z-score),[17],0.978
same,glycan array binding signal (z-score),[18],2.14
same,glycan array binding signal (z-score),[19],-0.14
same,glycan array binding signal (z-score),[20],-0.151
same,glycan array binding signal (z-score),[21],-0.565
same,glycan array binding signal (z-score),[22],-0.223
same,glycan array binding signal (z-score),[23],-0.266
same,glycan array binding signal (z-score),[24],-0.235
same,glycan array binding signal (z-score),[25],-0.113
same,glycan array binding signal (z-score),[26],-0.245
same,glycan array binding signal (z-score),[27],-0.465
same,glycan array binding signal (z-score),[28],-0.453
B2,glycan array binding signal (z-score),[1],-0.701
same,glycan array binding signal (z-score),[29],3.68
same,glycan array binding signal (z-score),[30],-0.784
same,glycan array binding signal (z-score),[31],2.73
same,glycan array binding signal (z-score),[32],3.6
same,glycan array binding signal (z-score),[6],-0.108
same,glycan array binding signal (z-score),[33],-0.062
same,glycan array binding signal (z-score),[9],0.55
same,glycan array binding signal (z-score),[34],2.63
same,glycan array binding signal (z-score),[35],-0.354
same,glycan array binding signal (z-score),[36],1.53
same,glycan array binding signal (z-score),[37],-0.989
same,glycan array binding signal (z-score),[38],2.77
same,glycan array binding signal (z-score),[39],0.383
same,glycan array binding signal (z-score),[40],0.209
same,glycan array binding signal (z-score),[41],0.172
same,glycan array binding signal (z-score),[42],0.267
same,glycan array binding signal (z-score),[43],-0.518
same,glycan array binding signal (z-score),[15],-0.411
same,glycan array binding signal (z-score),[44],-0.261
same,glycan array binding signal (z-score),[17],0.014
same,glycan array binding signal (z-score),[45],-1.36
same,glycan array binding signal (z-score),[46],2.58
same,glycan array binding signal (z-score),[47],6.43
same,glycan array binding signal (z-score),[19],-0.166
same,glycan array binding signal (z-score),[48],-0.347
same,glycan array binding signal (z-score),[49],-0.439
same,glycan array binding signal (z-score),[50],3.13
same,glycan array binding signal (z-score),[51],0.462
same,glycan array binding signal (z-score),[52],0.647
same,glycan array binding signal (z-score),[53],-0.153
same,glycan array binding signal (z-score),[26],-1.94
same,glycan array binding signal (z-score),[54],-0.361
same,glycan array binding signal (z-score),[55],0.087
